Compound activity deposited in PubChem BioAssay by National Center for Advancing Translational Sciences (NCATS).
HepG2 tox: qHTS for Inhibitors of TGF-b: Cytotox Counterscreen; HepG2 CAGA-GFP viability, ATP luminescence, 18 h; Potency, µM (doses to about 46.1 µM), for inactives: top-dose activity change, negative = cytotoxicity, usual class: cytotoxic; hit rate 0.76% among 410,000; note: potency is the fitted concentration of half-maximal effect
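HepG2 CAGA-GFP cells (1000/well, DMEM with 1% FBS) received compound, then TGF-beta at 500 pg/mL final, and were incubated 18 hours at 37 degrees C. Viability was read by CellTiter-Glo luminescence. Media-only wells were set as complete cell-killing and DMSO as no toxicity.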
TDP1 block: qHTS Assay for Inhibitors of Tyrosyl-DNA Phosphodiesterase (TDP1) | Tyrosyl-DNA phosphodiesterase 1 (Homo sapiens), Q9NUW8 | recombinant TDP1, AlphaScreen DNA substrate cleavage | Potency, µM (highest dose often 130 µM), for the others: at the top dose activity change, negative = inhibition, most hits filed as inhibitors | hit rate 0.28% among 350,000 | AID 485290, 2010; note: potency is the fitted concentration of half-maximal effect; % is set by controls: 0 for no effect and ±100 for the full control effect; nearly all actives have a fitted effect of over 40% in size
Target sequence (Q9NUW8 whole entry, looked up): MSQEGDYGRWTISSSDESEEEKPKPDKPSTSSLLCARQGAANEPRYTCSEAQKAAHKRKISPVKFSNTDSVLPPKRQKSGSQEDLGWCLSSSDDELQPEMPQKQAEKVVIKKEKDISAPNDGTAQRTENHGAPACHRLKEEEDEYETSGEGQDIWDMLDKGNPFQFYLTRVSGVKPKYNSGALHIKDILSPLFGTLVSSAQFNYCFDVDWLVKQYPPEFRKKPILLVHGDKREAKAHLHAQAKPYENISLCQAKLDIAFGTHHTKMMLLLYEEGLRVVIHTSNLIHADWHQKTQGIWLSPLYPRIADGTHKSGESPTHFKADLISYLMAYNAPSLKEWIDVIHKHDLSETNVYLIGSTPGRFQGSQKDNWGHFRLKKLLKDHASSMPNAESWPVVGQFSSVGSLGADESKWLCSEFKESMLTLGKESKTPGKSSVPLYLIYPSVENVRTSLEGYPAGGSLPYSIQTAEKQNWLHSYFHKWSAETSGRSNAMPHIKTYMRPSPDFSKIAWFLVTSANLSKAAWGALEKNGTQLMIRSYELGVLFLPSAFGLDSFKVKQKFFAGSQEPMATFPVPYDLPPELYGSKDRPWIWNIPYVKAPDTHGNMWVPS
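Tdp1 1 nM final; 15 min RT w/ cpd; substrate 15 nM, 5 min; beads 10 ug/ml, 10 min; AlphaScreen read. Neg ctrl: no enzyme.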
TGFb inhibitor: qHTS for Inhibitors of TGF-b. Potency, µM (top dose mostly 46.1 µM), inactives show top-dose activity, negative = inhibition, hits mostly inhibitors. AID 588855, 2011. hit rate 1.2% among 410,000. HepG2 CAGA-GFP TGF-b/SMAD3 reporter, GFP fluorescence, 18 h; TGF-beta stimulated, 500 pg/mL final; note: potency is the fitted concentration of half-maximal effect; % is set by controls: 0 for no effect and ±100 for the full control effect; nearly all actives have a fitted effect of over 65% in size
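TGF-beta reporter screen: HEPG2 CAGA-GFP, 1% FBS, 500 pg/mL TGF-beta final, 18 h; per-cell GFP summed per well; curves fitted and categorized by class.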
DT40 TDP1 CPT: qHTS for Inhibitors of human tyrosyl-DNA phosphodiesterase 1 (TDP1): qHTS in cells in presence of CPT. chicken DT40 Tdp1-/-;hTDP1 cells + 20 nM CPT, ATP luminescence, 48 h. Potency, µM (titrated, usually from 46.2 µM), inactives show at the top dose activity change, negative = growth inhibition, most hits filed as inhibitors. hit rate 12% among 420,000. AID 686979, 2013; note: potency is the fitted concentration of half-maximal effect; % is set by controls: 0 for no effect and ±100 for the full control effect; nearly all actives have a fitted effect of over 55% in size
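Cell growth measured by CellTiter-Glo luminescence after a minimum 48 h, 37 C compound exposure with 20 nM CPT in Tdp1-knockout DT40 cells stably expressing hTDP1, seeded 400/well; qHTS titration format.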
TDP1 cell noCPT: qHTS for Inhibitors of human tyrosyl-DNA phosphodiesterase 1 (TDP1): qHTS in cells in absence of CPT | hit rate 15% among 420,000 | Potency, µM (series often up to 46.2 µM), for inactives: top-dose activity change, negative = growth inhibition, usual class: inhibitors | DT40 Tdp1-/- hTDP1 cells, no CPT, ATP luminescence, 48 h; note: potency is the fitted concentration of half-maximal effect; % is set by controls: 0 for no effect and ±100 for the full control effect; nearly all actives have a fitted effect of over 55% in size
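Compound effects on proliferation are scored in DT40 Tdp1-/-;hTDP1 cells in the absence of CPT. ATP levels (CellTiter-Glo luminescence) are recorded after a ≥48 hr, 37 °C incubation.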
IL-1B inflam inh: qHTS for Inhibitors of Inflammasome Signaling: IL-1-beta AlphaLISA Primary Screen. THP-1 LPS/ATP IL-1B secretion, AlphaLISA, 16 h; hits give low values. activity change, % at 57.5 µM. hit rate 4.7% among 360,000; in the data active = activity change below about -50%; inconclusive = mostly about -30% to -49%; note: % is set by controls: 0 for no effect and ±100 for the full control effect
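THP-1 cells pretreated 1 hr with compounds (up to 57.5 uM final), then stimulated with LPS (250 ng/mL final) plus ATP (1.25 mM final); secreted IL-1B measured by AlphaLISA after 16 hr, decreased signal indicating inhibition.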
Starred values were filed as active, the others as inactive; ? = inconclusive; · = no result given; ! = not active in a repeat; [ ] = dose if it differs, or a comment. Only some compounds are listed: those with a hit (about 19% of all), similar ones and a draw of the others. Unless noted, calls come from the whole dose curve; as a rule, active = well fitted curve in the direction sought with a large enough effect; inconclusive = small, poorly fitted or top-dose-only effect, or another doubt; inactive = no such curve, though single readings can be large; an effect the other way counts as inactive or inconclusive.

SMILES | HepG2 tox | TDP1 block | TGFb inhibitor | DT40 TDP1 CPT | TDP1 cell noCPT | IL-1B inflam inh
COC(=O)[C@@]12CCCCN1[C@H](c1ccc(-c3ccc(C(C)=O)cc3)c(OC)c1)[C@@H]1C(=O)N(C)C(=O)[C@@H]12 | -21% | 4% | -6% | 16µM* | 15µM* | -5
COc1cccc(/C=C(\C#N)C(=O)Nc2ccc(NC(C)=O)cc2)c1OC | 1% | 8% | 6% | 5% | 5% | ·
O=C(C1=C[C@@H](c2ccc(Br)cc2)C[C@@H](OCc2ccc(CO)cc2)O1)N1CCN(Cc2ccccc2)CC1 | -2% | 4% | ? | ? | 23µM* | ?
CC1(C)CC2CC(C)(CN2S(=O)(=O)c2ccc(C(=O)Nc3cc(S(=O)(=O)N4CCOCC4)ccc3Cl)cc2)C1 (centres undefined) | 8% | -3% | 16% | 3.3µM* | 2.9µM* | 48
Cc1cc(/C=C2\SC(=Nc3ccc(F)cc3)NC2=O)c(C)n1-c1ccc(S(N)(=O)=O)cc1 | 25% | 7% | ? | 5.2µM* | 5.2µM* | -8
COc1cc(/C=C/c2cc(OC(C)=O)c3ccccc3n2)c(OC(C)=O)c([N+](=O)[O-])c1 | -15% | · | -1% | ? | ? | 6
CN(C)c1cc(F)c(C=O)cc1F | 6% | · | 0% | 17% | -2% | ·
Cc1ccc(NC(=O)CCC(=O)N2Cc3ccccc3Oc3ncccc32)c(C)c1 | 0% | 3% | 3% | ? | ? | ·
CCC(=O)Nc1nc(C)c(-c2csc(Nc3cccc(O)c3)n2)s1 | -54% | · | ? | 6.5µM* | 3.7µM* | -75*
CCOC(=O)N1CCN(S(=O)(=O)c2ccc(OCC(=O)OC)cc2)CC1 | -4% | -2% | -1% | -26% | -7% | -64*
C=CCOc1ccccc1CN1CCC(Oc2cc(C(=O)NC3CC3)ccc2OC)CC1 | -14% | 4% | 11% | ? | -12% | -7
COc1ccc(OC)c2[nH]c(=O)c(CCNC(=O)c3ccc(S(=O)(=O)N4CCCCC4)cc3)cc12 | -10% | 7% | ? | ? | ? | 20
O=C(NC1CCCC1)C(c1ccc(F)cc1)N(Cc1ccccc1Cl)C(=O)CCl (centres undefined) | -27% | -1% | -27% | 5.8µM* | 3.3µM* | -91*
NS(=O)(=O)c1ccc(NC(=O)CSC2CCCCC2)cc1 | 17% | 1% | -1% | 16µM* | 29µM* | 8
CC(=O)N(c1ccc2oc(=O)sc2c1)S(=O)(=O)c1cccc2cccnc12 | 0% | · | 4% | ? | ? | 1
CC(C)(C)c1ccc(-c2noc(CCC(=O)NCC3CCCO3)n2)cc1 (centres undefined) | -19% | 0% | 7% | 21µM* | ? | 0
O=C(N/N=C/c1cc([N+](=O)[O-])ccc1O)C(O)(c1ccccc1)c1ccccc1 | -19% | 5% | -6% | ? | 16µM* | 182
Cc1ccc2c(c1)c1c(c(=O)n(Cc3ccccc3)c(=O)n1CC(=O)NCc1ccccc1Cl)n2C | -16% | -3% | 0% | 1% | -4% | ·
COc1ccccc1CCNC(=O)C(=O)NCC1OCCN1S(=O)(=O)c1ccc(OC)c(OC)c1 (centres undefined) | 15% | · | 8% | ? | -28% | -24
CCOC(=O)c1cc(-c2ccccc2)sc1NC(=O)C(C)OC(=O)c1ccncc1 (centres undefined) | 10% | 8% | -3% | 23µM* | 18µM* | -15
CC(=O)N1c2ccc(S(=O)(=O)N3CCC(C(=O)Nc4cccc(C)n4)CC3)cc2CC1C (centres undefined) | -46% | 9% | -18% | ? | ? | 7
COc1ccc(Nc2nc(NCC3CCCO3)c3ccccc3n2)c(OC)c1 (centres undefined) | -11% | 6% | -22% | 16µM* | 15µM* | ·
O=C(Cc1ccccc1)N(Cc1cccnc1)c1nc2ccc(F)cc2s1 | -33% | 5% | ? | ? | -7% | ·
CN(CC(=O)Nc1ccc(F)cc1)C(=O)COC(=O)c1nc(Cl)ccc1Cl | 6% | · | 17% | -2% | -4% | 12
CCN(C[C@H]1N[C@@](CC)(C(=O)OC)[C@H]2C(=O)N(C)C(=O)[C@@H]12)S(=O)(=O)c1ccc(C(F)(F)F)cc1 | 4% | 0% | -2% | -9% | ? | -1
SMILES | HepG2 tox | TDP1 block | TGFb inhibitor | DT40 TDP1 CPT | TDP1 cell noCPT | IL-1B inflam inh
COc1ccc(-c2cc(C(=O)N3CCN(c4ccccc4)CC3)c3ccccc3n2)cc1 | -2% | 4% | -27% | 3.3µM* | 4.6µM* | 97
Cc1c(C(=O)N2CCCCCC2)c(S(=O)(=O)Nc2cccc(C#N)c2)c(C)n1C | -11% | 5% | -35% | -23% | -27% | ·
COc1cccc2c(=O)c(C(=O)NCc3cccs3)c[nH]c12 | -3% | -10% | 14% | -13% | 6.5µM* | 2
CCN(CC)c1ccc(C(=O)NCc2ccc3c(c2)CCN3C(=O)c2ccccc2)cc1 | 4% | -1% | -1% | 21µM* | 23µM* | ·
CN(C)c1ccc(CCC2C=Cc3ccccc32)cc1 (centres undefined) | 9% | · | -12% | ? | ? | ·
COc1ccc2c(c1)c(CC(=O)Nc1ccc(C(C)=O)cc1)c(C)n2C(=O)c1ccc(Cl)cc1 | -1% | 2% | -8% | 21µM* | 16µM* | -5
O=C(NNS(=O)(=O)c1ccccc1[N+](=O)[O-])c1ccc(O)cc1 | -3% | -4% | ? | 3% | 3% | 35
CN(CCOc1ccc(Cl)cc1)C(=O)CN1C(=O)NC2(CCCC2)C1=O | -15% | -6%[0.505 µM] | -5% | ? | ? | -3
O=C(CNc1ccccc1Cl)c1ccc(Br)cc1 | -2% | · | -8% | ? | ? | -77*
O=C(COc1ccccc1[N+](=O)[O-])c1ccccc1 | 3% | 5% | ? | 3.7µM* | 5.2µM* | -18
Cc1ccc(C(NC(=O)C2CCN(Cc3ccc(Oc4ccccc4)cc3)CC2)c2ccccn2)cc1 (centres undefined) | 11µM* | · | ? | ? | 23µM* | ·
COc1ccc(-c2cc(CCC(=O)N3CCN(c4cc(C)ccc4C)CC3)[nH]n2)cc1 | -19% | 1%[56.1 µM] | ? | ? | 23µM* | -5
C=CCN(c1nc(C)c(Br)c(OC)n1)S(=O)(=O)c1ccc(C)cc1 | -20% | 50µM* | -14% | -14% | -37% | 18
O=C(c1cc(Cl)ccc1Cl)N1CCN(c2ccccn2)CC1 | -4% | 5% | -14% | -15% | -11% | 29
CCOc1cccc(CNCCCSc2nnnn2C)c1 | -1% | -3% | 0% | 0% | -8% | ·
N#Cc1ccc(NCCNCC(=O)N2N=CCC2C#N)nc1 (centres undefined) | · | 12% | · | · | · | ·
